Four compounds from PubChem BioAssay (EPA / NIEHS) can be followed below.

The term AC50 denotes the concentration giving half of the maximal activity seen.

The source made the active and inactive calls. Rule for the calls: active = hit-call score of the fitted dose curve at least 0.9, where 1 is the maximum; inactive = score below 0.9.

A short description of test [1]: ATG_CRE_CIS: Attagene CIS-FACTORIAL HepG2 Assay for human cAMP Responsive Element (CRE) binding protein 3 (AID 2282926). The following applies: HepG2 CRE cis-reporter, Attagene multiplexed mRNA; actives raise or lower the signal. The essentials: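 Endogenous transcription factor activity read via CRE-regulated reporter transcripts in transfected HepG2 cells. After 24 h exposure, RNA was reverse-transcribed, amplified, fluorescently labelled and sized by capillary electrophoresis; gain or loss fitted against DMSO.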

The target in test [2] is CCAAT/enhancer-binding protein beta (Homo sapiens) (UniProt P17676). Nature of the test: ATG_C_EBP_CIS: Attagene CIS-FACTORIAL HepG2 Assay for human CCAAT/Enhancer Binding Protein (C/EBP) beta (AID 2282927). Conditions: HepG2 Attagene cis-factorial transcription factor reporter; actives raise or lower the signal. The essentials:
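Endogenous transcription factor activity in human liver HepG2 cells is inferred from induction of a CEBPB-linked reporter mRNA. Exposure lasts 24 h; activity is fitted in both directions relative to DMSO.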

The nature of test [3]: ATG_CMV_CIS: Attagene CIS-FACTORIAL HepG2 Assay for human CMV (Internal Marker) (AID 2282928).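 Note: endpoint acts as a background internal control marker rather than a target.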 Conditions: HepG2 CMV promoter reporter, transcription factor profiling; actives raise or lower the signal. The essentials:
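Readout: fluorescent reporter cDNA fragments separated by capillary electrophoresis after RT-PCR and HpaI cut. Cells: HepG2 carrying transfected cis-promoter reporter constructs, dosed 24 h. Endpoint serves as background internal-marker control, fit bidirectionally versus DMSO.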

The nature of test [4]: ATG_AP_1_CIS: Attagene CIS-FACTORIAL HepG2 Assay for human Activator Protein 1 (AP-1) (AID 2282931). Conditions: HepG2 Attagene cis-factorial AP-1 reporter mRNA; actives raise or lower the signal. The essentials:
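Reporter transcripts were measured 24 h after dosing by RT-PCR and capillary electrophoresis of fluorescent fragments. Cells: HepG2 carrying transfected cis-regulated reporter constructs reading endogenous factor activity. Gain or loss fitted against DMSO.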

The nature of test [5]: ATG_AP_2_CIS: Attagene CIS-FACTORIAL HepG2 Assay for human Activator Protein 2 (AP-2) (AID 2282932). Conditions: HepG2 AP-2 cis-reporter, Attagene transcription factor profiling; actives raise or lower the signal. A digest of the protocol:
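Transiently transfected HepG2 cells are exposed to chemical for 24 h. Reporter transcripts are then measured as fluorescence following RT-PCR and capillary separation, and gain- or loss-of-signal is fitted relative to DMSO.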

Test [6] can be described thus: ATG_BRE_CIS: Attagene CIS-FACTORIAL HepG2 Assay for human Bone Morphogenetic Protein (BMP) Response Element (BRE) (AID 2282933). Conditions: HepG2 BMP response element reporter, Attagene transcription factor profiling; actives raise or lower the signal. The essentials: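 Endogenous transcription factor activity read in transiently transfected HepG2 cells after 24 h chemical exposure. Bidirectional curve fitting against DMSO; readout is reporter transcript level by RT-PCR with capillary electrophoresis of labelled products.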

Test [7] concerns the target Transcription factor E2F1 (Homo sapiens) (UniProt Q01094). Description: ATG_E2F_CIS: Attagene CIS-FACTORIAL HepG2 Assay for human E2F Transcription Factor 1 (AID 2282935). Conditions: HepG2 Attagene cis-reporter, E2F reporter RNA transcripts; actives raise or lower the signal. The essentials: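 Fluorescent RT-PCR products, digested with HpaI for 2 h at 37 C, are separated by capillary electrophoresis. Source RNA comes from transfected HepG2 cultures treated for 24 h.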

Test [8] can be described thus: ATG_E_Box_CIS: Attagene CIS-FACTORIAL HepG2 Assay for human Enhancer Box (E-box) (AID 2282936). Conditions: HepG2 E-box cis-reporter transcription, actives raise or lower the signal. The essentials:
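Fluorescent reporter fragments separated by capillary electrophoresis gave the signal; mRNA came from HepG2 cells transfected with cis-element reporters and treated 24 h. Curves fitted bidirectionally relative to DMSO controls.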

The nature of test [9]: ATG_M_61_CIS: Attagene CIS-FACTORIAL HepG2 Assay for M61 Transcription Factor (Internal Marker) (AID 2282937). Conditions: HepG2 Attagene CIS-FACTORIAL M61 internal marker reporter; actives raise or lower the signal. The essentials: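 Readout: fluorescent reporter mRNA fragments resolved by capillary electrophoresis after RT-PCR. Transiently transfected human HepG2 cells carried MRTU constructs reporting endogenous TF activity; 24 h chemical exposure; gain or loss of signal fitted relative to DMSO.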

Test [10] in a line: ATG_EGR_CIS: Attagene CIS-FACTORIAL HepG2 Assay for human Early Growth Response 1 (EGR1) (AID 2282938). The following applies: HepG2 Attagene CIS-FACTORIAL EGR reporter mRNA; actives raise or lower the signal. A digest of the protocol: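 Read-out: fluorescent reporter-mRNA fragments resolved by capillary electrophoresis after RT-PCR, 24 h post-dose in transiently transfected HepG2. Endogenous transcription-factor activity reported via cis-element-regulated reporter units; gain or loss fitted relative to DMSO.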

Test [11] in a line: ATG_M_19_CIS: Attagene CIS-FACTORIAL HepG2 Assay for M19 Transcription Factor (Internal Marker) (AID 2282939). Conditions: HepG2 Attagene CIS-FACTORIAL M19 internal marker reporter; actives raise or lower the signal. A digest of the protocol:
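Internal marker readout, fitted in both directions against DMSO, from HepG2 cells carrying transfected cis-element reporter constructs; RT-PCR and capillary electrophoresis of reporter mRNA after 24 h exposure.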

Test [12] is described as follows: ATG_GATA_CIS: Attagene CIS-FACTORIAL HepG2 Assay for human GATA Binding Protein (AID 2282944). The following applies: HepG2 GATA cis-element reporter, Attagene multiplex mRNA; actives raise or lower the signal. A digest of the protocol:
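Reporter transcripts from a GATA cis-regulated unit, among multiplexed reporters in transfected HepG2 cells, were measured by RT-PCR with capillary electrophoresis after 24 h dosing. Induction or loss scored relative to DMSO.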

Test [13] can be described thus: ATG_GLI_CIS: Attagene CIS-FACTORIAL HepG2 Assay for human Zinc Finger Protein GLI1 (AID 2282945). Conditions: HepG2, Attagene cis-factorial reporter mRNA, GLI element; actives raise or lower the signal. The essentials: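 Bidirectional curve fits relative to DMSO, using reporter mRNA levels from RT-PCR plus capillary electrophoresis. Cells were HepG2 transiently carrying cis-regulated reporter constructs, harvested 24 h after dosing.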

A short description of test [14]: ATG_ISRE_CIS: Attagene CIS-FACTORIAL HepG2 Assay for human Interferon Regulatory Factor 1 (IRF1) binding to an Interferon-Stimulated Response Element (ISRE) (AID 2282948). Conditions: HepG2 ISRE cis-reporter (Attagene), mRNA transcription readout; actives raise or lower the signal. A digest of the protocol:
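Read-out: fluorescent RT-PCR products resolved by capillary electrophoresis, reporting endogenous transcription factor activity via ISRE-driven reporter mRNA in transfected HepG2 cells dosed for 24 h; gain or loss fitted relative to DMSO.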

Test [15] is described as follows: ATG_M_32_CIS: Attagene CIS-FACTORIAL HepG2 Assay for M32 Transcription Factor (Internal Marker) (AID 2282949).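 Note: background control marker of the multiplexed CIS panel rather than a real target.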 The following applies: HepG2 Attagene cis-factorial M32 reporter, mRNA; actives raise or lower the signal. The essentials:
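Transient MRTU transfection of HepG2; 24 h compound treatment; TriZol RNA, oligo(dT) RT, reporter PCR, 6-FAM primer extension, HpaI cut, CE. Gain/loss of signal vs DMSO.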

A short description of test [16]: ATG_MRE_CIS: Attagene CIS-FACTORIAL HepG2 Assay for human Metal Responsive Element (MRE) (AID 2282954). Conditions: HepG2 MRE cis-reporter transcription, Attagene multiplex; actives raise or lower the signal. The essentials:
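Multiplexed cis-reporter assay in human HepG2 liver cells, 24 h incubation with test chemical. Reporter transcripts measured by RT-PCR and capillary electrophoresis; values from bidirectional curve fitting versus DMSO.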

For test [17], the target named is Paired box protein Pax-6 (Homo sapiens) (UniProt P26367). Description: ATG_Pax6_CIS: Attagene CIS-FACTORIAL HepG2 Assay for human Paired Box 6 (PAX6) (AID 2282956). Conditions: HepG2 CIS-FACTORIAL PAX6 reporter transcription, RNA readout; actives raise or lower the signal. The essentials:
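Readout: reporter transcript fluorescence after RT-PCR and capillary electrophoresis. Cells: HepG2, transiently transfected with cis-regulated MRTUs. Exposure 24 h. Gain or loss of signal fitted bidirectionally relative to DMSO.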

A short description of test [18]: ATG_PXRE_CIS: Attagene CIS-FACTORIAL HepG2 Assay for human Pregnane X Receptor Element (PXRE) (AID 2282957). The following applies: HepG2 Attagene CIS-FACTORIAL PXRE reporter, mRNA; actives raise or lower the signal. The essentials:
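Reporter transcripts under endogenous PXR-responsive cis-regulation quantified from total RNA of transfected HepG2 cells 24 h post-dosing, via RT-PCR with fluorescent primer extension and capillary electrophoresis. Gain or loss of signal fitted against DMSO baseline.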

For test [19], the target named is Transcription factor Sp1 (Homo sapiens) (UniProt P08047). Description: ATG_Sp1_CIS: Attagene CIS-FACTORIAL HepG2 Assay for human Specificity Protein 1 (Sp1) (AID 2282961). The following applies: HepG2 Sp1 cis-reporter transcription, actives raise or lower the signal. The essentials:
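Read-out: fluorescence of 6-FAM-labeled, HpaI-digested RT-PCR products separated by capillary electrophoresis. HepG2 cells carried transfected cis-element reporter units and were exposed to chemicals for 24 h; gain or loss of signal fitted relative to DMSO.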

In test [20] the target is Signal transducer and activator of transcription 3 (Homo sapiens) (UniProt P40763). Description: ATG_STAT3_CIS: Attagene CIS-FACTORIAL HepG2 Assay for human Signal Transducer and Activator of Transcription 3 (STAT3) (AID 2282963). The following applies: HepG2, Attagene cis-factorial STAT3 reporter transcription; actives raise or lower the signal. The essentials: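 Cis-factorial format: endogenous transcription factors in HepG2 drive transfected reporter units. After 24 h treatment, reporter RNA was reverse-transcribed, amplified, FAM-labelled and HpaI-digested before CE analysis; activity scored in both directions against DMSO.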
Signal transducer and activator of transcription 3 (Homo sapiens), sequence (P40763 whole entry, looked up): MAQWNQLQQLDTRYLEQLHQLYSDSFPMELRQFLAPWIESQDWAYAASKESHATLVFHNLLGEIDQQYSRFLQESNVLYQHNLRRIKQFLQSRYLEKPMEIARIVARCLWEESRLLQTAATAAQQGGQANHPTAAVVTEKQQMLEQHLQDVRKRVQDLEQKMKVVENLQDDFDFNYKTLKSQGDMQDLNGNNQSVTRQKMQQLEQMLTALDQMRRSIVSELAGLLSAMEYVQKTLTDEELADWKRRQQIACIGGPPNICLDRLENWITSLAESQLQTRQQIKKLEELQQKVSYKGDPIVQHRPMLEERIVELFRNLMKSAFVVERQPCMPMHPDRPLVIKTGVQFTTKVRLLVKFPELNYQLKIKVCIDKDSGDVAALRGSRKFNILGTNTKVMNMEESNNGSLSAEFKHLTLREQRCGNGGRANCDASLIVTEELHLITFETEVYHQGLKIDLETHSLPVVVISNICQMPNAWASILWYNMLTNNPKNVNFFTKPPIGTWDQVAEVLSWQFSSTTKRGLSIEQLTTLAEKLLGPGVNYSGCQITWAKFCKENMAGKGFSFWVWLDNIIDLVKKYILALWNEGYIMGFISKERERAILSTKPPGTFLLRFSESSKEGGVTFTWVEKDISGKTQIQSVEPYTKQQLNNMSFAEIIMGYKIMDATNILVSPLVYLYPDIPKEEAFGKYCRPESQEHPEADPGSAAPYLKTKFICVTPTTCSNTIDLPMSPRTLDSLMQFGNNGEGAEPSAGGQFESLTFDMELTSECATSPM

Transcription factor Sp1 (Homo sapiens), sequence (P08047 whole entry, looked up): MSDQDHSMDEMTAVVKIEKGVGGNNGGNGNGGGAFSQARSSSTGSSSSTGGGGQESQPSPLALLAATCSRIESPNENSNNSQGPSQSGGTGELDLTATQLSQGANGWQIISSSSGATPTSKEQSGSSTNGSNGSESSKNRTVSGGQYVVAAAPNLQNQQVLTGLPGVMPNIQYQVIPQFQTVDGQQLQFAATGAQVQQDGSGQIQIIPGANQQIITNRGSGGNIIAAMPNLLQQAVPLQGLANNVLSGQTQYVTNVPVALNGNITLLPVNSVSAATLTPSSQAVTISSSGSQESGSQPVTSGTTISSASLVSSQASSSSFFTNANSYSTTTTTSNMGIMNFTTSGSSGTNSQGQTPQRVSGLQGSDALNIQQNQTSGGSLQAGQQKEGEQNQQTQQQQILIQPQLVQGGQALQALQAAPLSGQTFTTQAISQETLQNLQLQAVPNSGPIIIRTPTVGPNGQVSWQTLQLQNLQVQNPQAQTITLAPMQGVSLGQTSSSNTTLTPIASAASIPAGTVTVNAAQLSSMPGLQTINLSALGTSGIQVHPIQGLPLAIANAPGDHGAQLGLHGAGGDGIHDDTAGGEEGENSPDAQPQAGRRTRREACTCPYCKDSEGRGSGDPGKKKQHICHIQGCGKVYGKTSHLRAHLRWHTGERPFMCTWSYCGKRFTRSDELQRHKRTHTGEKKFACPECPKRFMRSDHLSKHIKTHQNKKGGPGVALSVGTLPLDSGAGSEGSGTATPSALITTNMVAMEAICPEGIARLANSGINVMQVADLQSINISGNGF
Transcription factor E2F1 (Homo sapiens), sequence (Q01094 whole entry, looked up): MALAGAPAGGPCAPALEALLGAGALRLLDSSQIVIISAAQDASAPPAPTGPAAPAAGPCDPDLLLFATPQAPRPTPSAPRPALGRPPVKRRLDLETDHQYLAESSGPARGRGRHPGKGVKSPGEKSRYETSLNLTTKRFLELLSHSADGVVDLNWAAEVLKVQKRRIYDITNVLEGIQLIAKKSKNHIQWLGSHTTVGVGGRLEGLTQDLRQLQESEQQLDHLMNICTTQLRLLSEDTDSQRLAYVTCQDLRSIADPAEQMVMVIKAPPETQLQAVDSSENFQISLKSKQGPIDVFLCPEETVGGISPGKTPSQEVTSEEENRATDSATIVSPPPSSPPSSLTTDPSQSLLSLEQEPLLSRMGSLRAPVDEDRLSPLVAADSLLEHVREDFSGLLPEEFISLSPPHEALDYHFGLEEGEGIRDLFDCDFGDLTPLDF
CCAAT/enhancer-binding protein beta (Homo sapiens), sequence (P17676 whole entry, looked up): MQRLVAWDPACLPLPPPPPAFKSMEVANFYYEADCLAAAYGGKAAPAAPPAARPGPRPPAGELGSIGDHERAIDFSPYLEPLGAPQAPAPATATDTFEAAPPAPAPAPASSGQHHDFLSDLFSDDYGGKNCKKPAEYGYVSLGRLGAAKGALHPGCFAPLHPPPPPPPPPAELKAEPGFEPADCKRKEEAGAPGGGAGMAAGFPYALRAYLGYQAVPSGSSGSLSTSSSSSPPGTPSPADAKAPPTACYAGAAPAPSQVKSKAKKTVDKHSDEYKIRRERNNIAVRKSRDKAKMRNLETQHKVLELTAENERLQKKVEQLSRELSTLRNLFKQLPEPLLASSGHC
Paired box protein Pax-6 (Homo sapiens), sequence (P26367 whole entry, looked up): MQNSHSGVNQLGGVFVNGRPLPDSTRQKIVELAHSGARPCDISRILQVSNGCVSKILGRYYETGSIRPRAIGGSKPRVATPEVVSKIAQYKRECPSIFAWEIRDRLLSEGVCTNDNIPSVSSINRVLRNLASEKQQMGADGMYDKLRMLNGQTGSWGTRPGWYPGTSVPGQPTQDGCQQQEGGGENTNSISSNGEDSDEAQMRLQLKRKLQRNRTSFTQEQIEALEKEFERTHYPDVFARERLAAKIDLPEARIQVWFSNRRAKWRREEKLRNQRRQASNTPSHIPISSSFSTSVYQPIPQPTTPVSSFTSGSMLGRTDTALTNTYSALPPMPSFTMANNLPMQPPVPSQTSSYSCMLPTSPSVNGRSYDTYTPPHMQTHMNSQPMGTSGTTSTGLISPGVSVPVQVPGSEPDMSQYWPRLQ

Regarding `O=C(O)c1nc(Cl)c(Cl)c(Cl)c1Cl`, the outcome in [1], in test [2], in [3], in [4], in test [5] and in test [6] was inactive. Also, the compound was called inactive in [7], in [8], in test [9], in test [10], in test [11] and in test [12]. Also, the compound was called inactive in [13], in test [14], in test [15], in [16], in test [17] and in test [19]. In addition, in test [20], the result was inactive. The AC50 in [18] is 73 µM (active).

For the compound `O=[N+]([O-])c1ccccc1C(F)(F)F`, the call in test [1], in test [2], in [3], in test [4], in test [5] and in [6] was inactive. Besides, the result in test [7], in test [8], in test [9], in test [10], in test [11] and in test [12] was inactive. For the same compound, the result in test [13], in test [14], in test [15], in [16], in test [17] and in test [18] was inactive. The result in test [19] and in [20] was inactive.

On to `c1cc(N(CC2CO2)CC2CO2)ccc1Cc1ccc(N(CC2CO2)CC2CO2)cc1` (stereo not given), for which the compound was called inactive in test [1], in test [6], in test [7], in test [9], in test [11] and in [12]. The call in [15], in test [18] and in test [20] was inactive. Moreover, the half-maximal activity concentration (AC50) is 99.5 µM (active) in test [2]; 26.6 µM (active) in test [3]; 54.4 µM (active) in [4]; 26.3 µM (active) in test [5]; 34.3 µM (active) in test [8]; 18.4 µM (active) in test [10]. Also, the AC50 was 26.4 µM (active) in [13]; 21.7 µM (active) in [14]; 21.3 µM (active) in [16]; 9.31 µM (active) in test [17]; 5.73 µM (active) in [19].

With `Cc1cc(-n2nc3ccc(Cl)cc3n2)c(O)c(C(C)(C)C)c1`, the compound was called inactive in test [1], in test [2], in test [3], in [4], in test [5] and in test [6]. Also, the outcome in test [7], in test [8], in test [9], in [10], in test [11] and in test [12] was inactive. Further, the result in test [13], in test [14], in [15], in test [16], in test [17] and in test [19] was inactive. For the same compound, the outcome in test [20] was inactive. For the same compound, in test [18], the AC50 is 2.86 µM (active).
